Assay results taken from PubChem BioAssay (NCI).
About 83,000 compounds went through this panel and 20% of them were active in at least one assay; those are over-represented in the sample as a whole.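 Results are percent growth after 48 hours of single-concentration exposure. 100 means growth as in untreated cells, lower positive values show inhibition; negative values down to -100 show cell death.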 Unmarked numbers belong to inactive results. Activity calls are given as the source filed them. The calls were made as follows: active = growth percent below 10; inactive = the rest.

System: NCI/ADR-RES ovarian
Assay: NCI-60 one-dose screen, 48 h (100 = growth as untreated, 0 = no growth, -100 = all killed)
Conditions: 10 µM

Row | Structure (SMILES) | growth
1 | NC(CSC(c1ccccc1)(c1ccccc1)c1cccc2ccccc12)C(=O)O (stereo not given) | 97.6%
2 | CC(=O)[C@H]1CC[C@]2(C)[C@@H]1CC[C@@H]1[C@@]3(C)CC(CCC#N)(CCC#N)C(=O)C(C)(C)[C@@H]3CC[C@]12C | 90.5%
3 | NC1=NC(c2ccc(Cl)cc2)C2=C(N1)/C(=C/c1ccc(Cl)cc1)CCC2 (stereo not given) | 92.9%
4 | C/C(=N\O)c1ccc(NC(=O)CSc2nnc(-c3ccccc3)n2-c2ccccc2)cc1 | 90.8%
5 | NC1=CC(=O)C(=O)c2cccnc21 | 82.7%
6 | C[n+]1c2ccccc2nc2ccccc21 | 8.6% (active)
7 | COc1cc(-c2nn(-c3ccc(NC(=O)NCCNS(=O)(=O)c4ccc(F)cc4)cc3)cc2-c2ccncc2)ccc1Cl | 79.2%
8 | O=C(CSc1nccc(Nc2cccc3ccccc23)n1)c1ccc(Cl)cc1 | 93.7%
9 | CCCCCCCCCCOC(c1ccccc1)c1ccccc1 | 86.1%
10 | O=C1/C=C/[C@@H](O)[C@@H]2C[C@@H](O)C[C@H]2/C=C/CCC[C@H](CCc2ccc(C(F)(F)F)cc2)O1 | 3.21% (active)
11 | O=C(O)c1cn(C2CC2)c2cc(N3CCN(C(=O)c4cc(-c5ccc(Cl)cc5)nc5ccccc45)CC3)c(F)cc2c1=O | 98.9%
12 | CN(C)CCC1(c2ccccc2)CCN(C)C1=O (stereo not given) | 103%
13 | COc1ccc(Nc2cnc3cc(NS(=O)(=O)c4ccc(C)cc4)ccc3n2)cc1 | 73.1%
14 | COc1cc(-c2nn(-c3cccc(NC(=O)CCNc4ccc(N5CCOCC5)cc4)c3)cc2-c2ccncc2)ccc1Cl | 36%
15 | COc1cccc(-c2nc3sccn3c2-c2cccc(S(C)(=O)=O)c2)c1 | 92.5%
16 | COc1cc(CNC(=O)C2CSC3(C)c4ccccc4C(=O)N23)cc(OC)c1OC (stereo not given) | 102%
17 | COc1cc2cc(Oc3ccc(NC(=O)c4ccc(Cl)c(C(F)(F)F)c4)cc3)c(C)nc2cc1OC | 14.1%
18 | CN(C)CCCSc1ccccc1NC1=C(Cl)C(=O)C(Nc2ccccc2SCCCN(C)C)=C(Cl)C1=O | 72.4%
19 | COc1ccc(-c2cc(-c3ccc(Cl)cc3)nc(SCCCCCCC(=O)NO)n2)cc1OC | 20%
20 | O=C(NCCNC(=O)c1ccc(F)cc1)Nc1ccc(-n2cc(-c3ccncc3)c(-c3ccc(Cl)c(O)c3)n2)cc1 | 77.4%

Row | Structure (SMILES) | growth
21 | Cc1ccc(Cl)cc1NC(=O)CCl | 102%
22 | Nc1ncc(-c2cnn(C3CCNCC3)c2)cc1-c1nc2ccccc2o1 | 42.8%
23 | O=C(CCCSc1nc(-c2ccccc2)cc(-c2ccc(Cl)cc2)n1)NO | -22% (active)
24 | COc1ccc2nc3cc(Cl)ccc3c(Nc3cc(CN4CCCC4)c(O)c(CN4CCCC4)c3)c2n1 | 10.1%
25 | CN(C)CCOc1cccc(-c2nc3sccn3c2-c2ccnc(S(C)(=O)=O)n2)c1 | 101%
26 | Cc1ccc(C(=O)C2C(=O)C3CCC2C3)cc1 (stereo not given) | 99.3%
27 | COc1cc(-c2csc(NC(=O)Nc3cc(C(F)(F)F)cc(C(F)(F)F)c3)n2)cc(OC)c1OC | 10.4%
28 | O=C(CNc1nnc(-c2cccnc2SCc2ccccc2)s1)Nc1nc(Cl)cc(Cl)n1 | 114%
29 | O=C(O)c1ccc(-n2cc(CNc3ccc(Oc4ccccc4)cc3)c(-c3ccccc3)n2)cc1 | 90.1%
30 | C/C=C/C1=CN2C(=O)c3cc(OC4OC(C)C(NC)C(C)(O)C4O)c(C)c(O)c3N=C[C@@H]2C1 (stereo not given in full) | -6.18% (active)
31 | COc1ccc(/C(C#N)=C/c2ccccc2OC)cc1 | -0.0917% (active)
32 | O=S(=O)(O)c1ccc(Cl)cc1 | 99%
33 | N#CCc1csc(Cc2ccccc2)n1 | 97.3%
34 | O=C(/C=C/C=C/c1c(C2CC2)nc2ccccc2c1-c1ccc(F)cc1)c1cccs1 | 22.9%
35 | N#CC1=C(N)Oc2cc(N)ccc2C1c1cccnc1 (stereo not given) | 96.2%
36 | O=C(Cn1cc(CO)nn1)Nc1nc2ccccc2s1 | 101%
37 | CCn1c(SCCc2ccccc2)nnc1-c1nn(-c2ccc(Cl)cc2Cl)c(-c2ccc(Cl)cc2)c1C | 72.6%
38 | Cc1cc(C(C#N)c2ccc(Cl)cc2)c(Cl)cc1NC(=O)c1cc(I)cc(I)c1O (stereo not given) | 21.1%
39 | Cn1cnc([N+](=O)[O-])c1/C=C1\Oc2ccc(Br)cc2C1=O | 101%
40 | Cc1cc(Cl)ccc1Nc1nc(C(F)(F)F)ccc1C(=O)N/N=C/c1c(Cl)cccc1Cl | 11.9%
